Compounds without any hit were thinned out: in the full panel of roughly 83,000, 20% have a hit.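 Interpretation: 100, growth as untreated; towards 0, rising growth inhibition; 0, no net growth; 0 to -100, cell death. Compounds scoring below 10 were considered active.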 The source made the active and inactive calls.
Key:
Test in all cases: NCI-60 one-dose screen, 48 h (100 = growth as untreated, 0 = no growth, -100 = all killed)
HCT-15 colon = tested on: HCT-15 colon
HT29 colon = tested on: HT29 colon
SNB-75 CNS = tested on: SNB-75 CNS
SNB-19 CNS = tested on: SNB-19 CNS
U251 CNS = tested on: U251 CNS
PC-3 prostate = tested on: PC-3 prostate
SK-MEL-5 melanoma = tested on: SK-MEL-5 melanoma
UACC-62 melanoma = tested on: UACC-62 melanoma
LOX IMVI melanoma = tested on: LOX IMVI melanoma
SK-MEL-28 melanoma = tested on: SK-MEL-28 melanoma
SK-MEL-2 melanoma = tested on: SK-MEL-2 melanoma
EKVX NSCLC = tested on: EKVX NSCLC
SN12C renal = tested on: SN12C renal
UO-31 renal = tested on: UO-31 renal
TK-10 renal = tested on: TK-10 renal
ACHN renal = conditions: 10 µM unless noted
CAKI-1 renal = conditions: 10 µM unless noted
A498 renal = tested on: A498 renal
CCRF-CEM leukemia = tested on: CCRF-CEM leukemia
MOLT-4 leukemia = tested on: MOLT-4 leukemia

Measured: growth

Nc1ncnc2c1C(c1ccc([N+](=O)[O-])cc1)c1sc3c(F)cccc3c1O2 (configuration not stated)
inactive: HCT-15 colon; 10 µM unless noted 102% | HT29 colon; 10 µM unless noted 112% | SNB-75 CNS; 10 µM unless noted 97% | SNB-19 CNS; 10 µM unless noted 102% | U251 CNS; 10 µM unless noted 92.4% | PC-3 prostate; 10 µM unless noted 91.6% | SK-MEL-5 melanoma; 10 µM unless noted 98.4% | UACC-62 melanoma; 10 µM unless noted 81% | LOX IMVI melanoma; 10 µM unless noted 84.2% | SK-MEL-28 melanoma; 10 µM unless noted 106% | SK-MEL-2 melanoma; 10 µM unless noted 107% | EKVX NSCLC; 10 µM unless noted 98.4% | SN12C renal; 10 µM unless noted 97.1% | UO-31 renal; 10 µM unless noted 68.4% | TK-10 renal; 10 µM unless noted 129% | ACHN renal 89.8% | CAKI-1 renal 74.9% | A498 renal; 10 µM unless noted 97.8% | CCRF-CEM leukemia; 10 µM unless noted 94.3% | MOLT-4 leukemia; 10 µM unless noted 93.4%

NC(N)=NC(N)=NCCCc1ccco1
inactive: HCT-15 colon; 10 µM unless noted 106% | HT29 colon; 10 µM unless noted 94.4% | SNB-75 CNS; 10 µM unless noted 111% | SNB-19 CNS; 10 µM unless noted 103% | U251 CNS; 10 µM unless noted 101% | PC-3 prostate; 10 µM unless noted 103% | SK-MEL-5 melanoma; 10 µM unless noted 101% | UACC-62 melanoma; 10 µM unless noted 113% | LOX IMVI melanoma; 10 µM unless noted 97.1% | SK-MEL-28 melanoma; 10 µM unless noted 98.8% | SK-MEL-2 melanoma; 10 µM unless noted 96.1% | EKVX NSCLC; 10 µM unless noted 113% | SN12C renal; 10 µM unless noted 108% | UO-31 renal; 10 µM unless noted 102% | TK-10 renal; 10 µM unless noted 86.2% | ACHN renal 107% | CAKI-1 renal 96.4% | A498 renal; 10 µM unless noted 118% | CCRF-CEM leukemia; 10 µM unless noted 101% | MOLT-4 leukemia; 10 µM unless noted 93.2%

CC(=O)/C=C/c1ccc(OCc2ccc(Cl)cc2)cc1
active: SK-MEL-5 melanoma; 100 µM -37% | SK-MEL-2 melanoma; 100 µM 4.19%
inactive: HCT-15 colon; 10 µM 96.7% | HCT-15 colon; 100 µM 42% | HT29 colon; 10 µM 94.3% | HT29 colon; 100 µM 36.2% | SNB-75 CNS; 10 µM 91% | SNB-75 CNS; 100 µM 35.6% | SNB-19 CNS; 10 µM 105% | SNB-19 CNS; 100 µM 51.7% | U251 CNS; 10 µM 88.3% | U251 CNS; 100 µM 33.9% | PC-3 prostate; 10 µM 90% | PC-3 prostate; 100 µM 36.1% | SK-MEL-5 melanoma; 10 µM 97.7% | UACC-62 melanoma; 10 µM 95.5% | UACC-62 melanoma; 100 µM 24.6% | LOX IMVI melanoma; 10 µM 86.7% | LOX IMVI melanoma; 100 µM 32.2% | SK-MEL-28 melanoma; 10 µM 112% | SK-MEL-28 melanoma; 100 µM 26.1% | SK-MEL-2 melanoma; 10 µM 101% | EKVX NSCLC; 10 µM 116% | EKVX NSCLC; 100 µM 28.8% | SN12C renal; 10 µM 102% | SN12C renal; 100 µM 48.6% | UO-31 renal; 10 µM 91.4% | UO-31 renal; 100 µM 21% | TK-10 renal; 10 µM 77.6% | TK-10 renal; 100 µM 27.9% | ACHN renal 109% | A498 renal; 10 µM 82.6% | A498 renal; 100 µM 12.1% | CCRF-CEM leukemia; 10 µM 86.8% | CCRF-CEM leukemia; 100 µM 41.2% | MOLT-4 leukemia; 10 µM 92.8% | MOLT-4 leukemia; 100 µM 16.7%

C#CCOc1cccc(Nc2ncc3ncn(C4CCN(C(=O)CCl)C4)c3n2)c1 (configuration not stated)
inactive: HT29 colon; 10 µM unless noted 23.4% [6.25 µM] | SNB-75 CNS; 10 µM unless noted 72.6% [6.25 µM] | SNB-19 CNS; 10 µM unless noted 64.6% [6.25 µM] | U251 CNS; 10 µM unless noted 43.2% [6.25 µM] | PC-3 prostate; 10 µM unless noted 74.9% [6.25 µM] | SK-MEL-5 melanoma; 10 µM unless noted 39.1% [6.25 µM] | UACC-62 melanoma; 10 µM unless noted 44.8% [6.25 µM] | SK-MEL-28 melanoma; 10 µM unless noted 78% [6.25 µM] | SK-MEL-2 melanoma; 10 µM unless noted 61.9% [6.25 µM] | EKVX NSCLC; 10 µM unless noted 91.3% [6.25 µM] | SN12C renal; 10 µM unless noted 13.2% [6.25 µM] | UO-31 renal; 10 µM unless noted 29.9% [6.25 µM] | CAKI-1 renal 49.3% [6.25 µM] | A498 renal; 10 µM unless noted 89.2% [6.25 µM]
active: HCT-15 colon; 10 µM unless noted 6.97% [6.25 µM] | LOX IMVI melanoma; 10 µM unless noted -55.1% [6.25 µM] | TK-10 renal; 10 µM unless noted -34.9% [6.25 µM] | ACHN renal -31.2% [6.25 µM] | CCRF-CEM leukemia; 10 µM unless noted -16.6% [6.25 µM] | MOLT-4 leukemia; 10 µM unless noted 5.59% [6.25 µM]

O=C1/C(=C/c2cn(-c3ccccc3)nc2-c2ccccc2)SC(=S)N1c1ccccc1
inactive: HCT-15 colon; 10 µM unless noted 101% | HT29 colon; 10 µM unless noted 108% | SNB-75 CNS; 10 µM unless noted 97.2% | SNB-19 CNS; 10 µM unless noted 93.4% | U251 CNS; 10 µM unless noted 103% | PC-3 prostate; 10 µM unless noted 77.9% | SK-MEL-5 melanoma; 10 µM unless noted 98.9% | UACC-62 melanoma; 10 µM unless noted 87.5% | LOX IMVI melanoma; 10 µM unless noted 86.8% | SK-MEL-28 melanoma; 10 µM unless noted 97.4% | SK-MEL-2 melanoma; 10 µM unless noted 110% | EKVX NSCLC; 10 µM unless noted 99% | SN12C renal; 10 µM unless noted 90.7% | UO-31 renal; 10 µM unless noted 82.3% | TK-10 renal; 10 µM unless noted 106% | ACHN renal 95.5% | CAKI-1 renal 87.2% | A498 renal; 10 µM unless noted 91.1% | CCRF-CEM leukemia; 10 µM unless noted 101% | MOLT-4 leukemia; 10 µM unless noted 109%

CCCCCCNC(=O)Oc1ccc(/C(=C(/CC)Cc2ccccc2)c2ccc(OCCCN(C)C)cc2)cc1
active: LOX IMVI melanoma; 10 µM unless noted -15%
inactive: HCT-15 colon; 10 µM unless noted 14.7% | HT29 colon; 10 µM unless noted 18.9% | SNB-75 CNS; 10 µM unless noted 68.4% | SNB-19 CNS; 10 µM unless noted 88.3% | U251 CNS; 10 µM unless noted 60.4% | PC-3 prostate; 10 µM unless noted 73.2% | SK-MEL-5 melanoma; 10 µM unless noted 87.7% | UACC-62 melanoma; 10 µM unless noted 94.9% | SK-MEL-28 melanoma; 10 µM unless noted 101% | SK-MEL-2 melanoma; 10 µM unless noted 106% | EKVX NSCLC; 10 µM unless noted 89.2% | SN12C renal; 10 µM unless noted 87.1% | UO-31 renal; 10 µM unless noted 59% | TK-10 renal; 10 µM unless noted 82.2% | ACHN renal 100% | CAKI-1 renal 89.6% | A498 renal; 10 µM unless noted 89.9% | CCRF-CEM leukemia; 10 µM unless noted 69.4% | MOLT-4 leukemia; 10 µM unless noted 67.1%

S=c1nc(CS)[nH]c2ccccc12
inactive: HCT-15 colon; 10 µM unless noted 93.2% | HT29 colon; 10 µM unless noted 101% | SNB-75 CNS; 10 µM unless noted 86.7% | SNB-19 CNS; 10 µM unless noted 92.5% | U251 CNS; 10 µM unless noted 96.7% | PC-3 prostate; 10 µM unless noted 93.9% | SK-MEL-5 melanoma; 10 µM unless noted 95.7% | UACC-62 melanoma; 10 µM unless noted 90.6% | LOX IMVI melanoma; 10 µM unless noted 91% | SK-MEL-28 melanoma; 10 µM unless noted 105% | SK-MEL-2 melanoma; 10 µM unless noted 101% | EKVX NSCLC; 10 µM unless noted 84% | SN12C renal; 10 µM unless noted 95.4% | UO-31 renal; 10 µM unless noted 71.8% | TK-10 renal; 10 µM unless noted 161% | ACHN renal 93.5% | CAKI-1 renal 77.1% | A498 renal; 10 µM unless noted 53.2% | CCRF-CEM leukemia; 10 µM unless noted 102% | MOLT-4 leukemia; 10 µM unless noted 102%

Source: PubChem BioAssay (NCI)
